The list is not random: actives were taken first. Their share in the collection is about 8.9%.
DRD3 antagonist = blocks the human D3 dopamine receptor; 2.5% of 360,000 active; P35462; max response, negative = inhibition, %; D3R cells, DiscoveRx beta-arrestin luminescence, antagonist mode; active compounds read low; AID 652054; in the data active = max response below about -50%; inconclusive = no clear call, values can overlap the other calls; note: % is set by controls: 0 for no effect and ±100 for the full control effect
Target sequence (P35462 whole entry, looked up): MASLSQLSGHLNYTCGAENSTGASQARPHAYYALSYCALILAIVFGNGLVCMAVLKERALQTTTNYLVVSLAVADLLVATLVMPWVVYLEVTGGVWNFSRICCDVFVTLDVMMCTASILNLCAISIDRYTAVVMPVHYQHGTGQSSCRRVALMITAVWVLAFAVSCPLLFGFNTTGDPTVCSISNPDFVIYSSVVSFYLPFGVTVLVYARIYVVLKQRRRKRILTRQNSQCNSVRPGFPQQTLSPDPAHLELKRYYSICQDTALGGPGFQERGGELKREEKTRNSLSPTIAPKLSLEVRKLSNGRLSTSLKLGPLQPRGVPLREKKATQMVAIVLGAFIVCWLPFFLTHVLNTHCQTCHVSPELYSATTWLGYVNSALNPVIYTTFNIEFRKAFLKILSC
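Cells plated overnight at 1500 cells/well, then exposed to library compounds with dopamine controls for 90 minutes at 37 degrees C. DiscoveRx reagent added for 30–60 minutes at room temperature; luminescence read, quantitative HTS format.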
MCF10A rereplic = induces DNA re-replication in MCF 10a normal breast cells; 2.9% of 350,000 active; MCF 10A DNA re-replication, Hoechst nuclear intensity, 48 h; AID 624296; Potency, µM (highest dose often 46.1 µM), inactives show at the top dose activity, positive = re-replication, hits mostly activators; note: potency is the fitted concentration of half-maximal effect; % of control where 0% means no effect; nearly all actives have a fitted effect of over 50% in size
KB-V1 MDR tox = KB-V1 MDR subline cytotoxicity; KB-V1 MDR cells viability, CellTiter-Glo, 72 h; Potency, µM (doses to about 46.1 µM), most hits filed as cytotoxic; 3.4% of 400,000 active; note: potency is the fitted concentration of half-maximal effect; % is set by controls: 0 for no effect and ±100 for the full control effect; nearly all actives have a fitted effect of over 60% in size
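Drug-selected KB-V1 cells, grown in DMEM lacking phenol red with 10% FBS, receive compound titrations; after three days at 37 degrees C, surviving cell ATP is quantified by CellTiter-Glo luminescence and responses normalized and curve-fitted.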
SW480 rerep = induces DNA re-replication in SW480 colon adenocarcinoma cells | Potency, µM (series often up to 46.1 µM), for the others: at the top dose re-replication activation, hits mostly activators | AID 624297 | 1.8% of 340,000 active | SW480 DNA re-replication, Hoechst DNA content imaging, 48 h; note: potency is the fitted concentration of half-maximal effect; % of control where 0% means no effect; nearly all actives have a fitted effect of over 55% in size
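250 cells/well; 23 nL cpd via pin tool; 48 hr, 37 C, 5% CO2; Hoechst 40 min; imager read of total nuclear intensity, ex 405/em 500-530 nm.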
KB-3-1 tox = kills parental KB-3-1 adenocarcinoma cells; KB-3-1 viability, CellTiter-Glo ATP luminescence, 72 h; Potency, µM (series often up to 46.1 µM), actives largely listed as cytotoxic; 1.4% of 400,000 active; AID 1347075; note: potency is the fitted concentration of half-maximal effect; % is set by controls: 0 for no effect and ±100 for the full control effect; nearly all actives have a fitted effect of over 60% in size
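Here the drug-naive KB-3-1 line serves as comparator for MDR sub-line selectivity; cells received compound titrations, 72 h at 37 °C, then CellTiter-Glo readout.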
D3 ag = agonists of human D3 dopamine receptor; P35462; 0.58% of 410,000 active; D3R DiscoveRx beta-arrestin cells, luminescence, 90 min; max activation, %; AID 652048; in the data active = max activation above about 30%; note: 0% is about no effect
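Agonist mode: compounds and dopamine controls were applied to plated cells for 90 min at 37 degrees C after an overnight attachment at 1500 cells/well. Luminescent read-out followed 30 - 60 minutes at room temperature with DiscoveRx detection reagent.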
* marks the source's active call; other numbers are inactive results; i = inactive; ? = inconclusive; nt = no result given; [ ] = remark or other dose. Unless noted, calls come from the whole dose curve; as a rule, active = well fitted curve in the direction sought with a large enough effect; inconclusive = small, poorly fitted or top-dose-only effect, or another doubt; inactive = no such curve, though single readings can be large; an effect the other way counts as inactive or inconclusive.

SMILES | DRD3 antagonist | MCF10A rereplic | KB-V1 MDR tox | SW480 rerep | KB-3-1 tox | D3 ag
CCOC(=O)c1c(-c2ccc(OC)cc2)csc1NC(=O)CSc1ncnc2sccc12 | 10 | 16µM* | i | -113% | i | 4
O=C(C1CCN(S(=O)(=O)c2cccc3nsnc23)CC1)N1CC=C(c2ccccc2)CC1 | 19 | ? | i | 3% | i | 2
CCOc1ccccc1CNC(=O)c1cc2oc3ccccc3c2n1C | 18 | 15µM* | ? | 26% | 7.3µM* | 4
COc1ccc2[nH]c3c(c2c1)CCNC3=O | nt | 6% | ? | -8% | ? | nt
Clc1ccc(Cc2nn3c(Cn4nnc5ccccc54)nnc3s2)cc1 | 17 | 13% | 4.1µM* | -2% | i | 17
CCOC(=O)C1=C(c2ccccc2)NC(N)=NC1c1ccc(OCc2ccc(C(=O)OC)cc2)cc1 (centres undefined) | -20 | 18µM* | ? | ? | ? | 3
Cc1noc(C)c1C(=O)NCCCc1ccccc1 | -25 | -8% | i | -7% | i | -6
Cc1cc(Cl)ccc1OCC(=O)NCC(c1cccs1)N1CCOCC1 (centres undefined) | -4 | -2% | 7.3µM* | -99% | ? | -8
Clc1nc(-c2ccccn2)nc2scc(-c3ccccc3)c12 | 0 | ? | 12µM* | ? | ? | -27
Cc1ccc(-c2c[n+](CC(=O)Nc3ccc(C)cc3C)c3n2CCC3)cc1 | ? | ? | ? | ? | i | -21
N#C/C(=C\c1ccc(Cl)c([N+](=O)[O-])c1)c1ccccn1 | -55* | ? | i | ? | i | -12
COc1cc(/C=C/C(=O)N(C)CC(=O)Nc2ccccc2SC)cc(OC)c1OC | -25 | 4% | 13µM* | -5% | i | -6
CCc1ccccc1NC(=O)CCn1cccn1 | nt | nt | ? | nt | i | 2
O=C(NCCN1CCCC1)c1ccc(Br)cc1 | -77* | -14% | i | -3%[9.22 µM] | i | -33
Cc1sc2ncnc(NCC3COc4ccccc4O3)c2c1C (centres undefined) | 9 | ? | i | ? | i | 11
COC(=O)[C@@]12C[C@@H](CC(=O)NCC3CCCCC3)C(=O)N(Cc3cccc4ccccc34)C1=CCC(C)(C)C2 | 10 | nt | 21µM* | nt | ? | 5
Cc1ccc(NC(=O)Cn2c(=O)c3ccccc3n3nncc23)cc1 | nt | nt | i | nt | i | -6
CCC(C)(C)NC(=O)C(c1ccccn1)N(C(=O)c1csnn1)C1CCCCC1 (centres undefined) | -5 | 7.3µM* | ? | 4% | i | -8
c1ccc(-c2csc3ncnc(N4CCOCC4)c23)cc1 | 1 | 10% | i | -2% | i | 5
COc1ccc(S(=O)(=O)N2CCOCC2)cc1NC(=O)Cc1ccc(Cl)c(Cl)c1 | -2 | -5% | i | 7% | i | 4
CCC(=O)N(Cc1ccc(C)cc1)Cc1cc2cc3c(cc2[nH]c1=O)OCO3 | 20 | -5% | 12µM* | -6% | i | 0
COc1ccc(C2=NOC(C(=O)N3CCCc4ccccc43)C2)cc1 (centres undefined) | -10 | ? | 13µM* | -3% | i | -11
COc1ccc(Cl)cc1NC(=O)CSc1nc(C)cc(C)n1 | 0 | 0% | i | ? | i | 3
Cc1cccc(N2CCN(C(=O)C3CCCN(S(=O)(=O)c4c(C)noc4C)C3)CC2)c1C (centres undefined) | -6 | 3% | i | 7% | ? | 67*
CCCCn1c(N)c(N(CC(C)C)C(=O)c2cc3c(s2)CCCCC3)c(=O)[nH]c1=O | 7 | -2% | i | 7.3µM* | i | -2
SMILES | DRD3 antagonist | MCF10A rereplic | KB-V1 MDR tox | SW480 rerep | KB-3-1 tox | D3 ag
COCCCNc1nc2c(c(=O)n(Cc3ccccc3)c(=O)n2C)n1C | nt | nt | i | nt | i | 2
COc1ccc(-n2c(C)cc(C(=O)CSc3ccc(NC(C)=O)cc3)c2C)cc1 | 34 | 16µM* | ? | 13% | i | 3
CCOC(=O)c1ccc(N2C(=O)c3n[nH]c(C)c3C2c2ccc(CC)cc2)cc1 (centres undefined) | nt | nt | i | nt | i | -3
Nc1ccc(-c2nc(-c3ccccc3)nc3ccccc23)cc1 | 15 | 16µM* | i | 23µM* | i | 6
O=C(CN1CCN(c2ccc(O)cc2)CC1)Nc1cc(S(=O)(=O)N2CCCC2)ccc1Cl | -1 | 11% | i | ? | i | 4
CCC(C)(C)C1CCC2(CC1)NC(=O)N(CC(=O)NCCc1ccc(OC)c(OC)c1)C2=O (centres undefined) | -9 | 2% | 16µM* | -2% | ? | 4
O=C(CCN1CCN(c2ccccc2)CC1)c1ccc(Cl)cc1 | -70* | 16% | i | ? | i | -3
COc1ccccc1CNC(=O)CS(=O)(=O)Cc1nc(-c2ccccc2C)oc1C | nt | nt | i | nt | i | 4
Fc1ccc(NC(=S)Nc2ccccc2OC(F)F)cc1Cl | 12 | ? | 16µM* | nt | ? | 4
NC(=S)N/N=C/c1ccccc1[N+](=O)[O-] | -14 | -5% | ? | 2% | i | 0
COc1ccc(Nc2nc(N)nc(CSC(=S)N3CCOCC3)n2)cc1 | -5 | -3% | i | ? | i | -2
FC(F)(F)c1cccc(N2CCN(c3nc4ccccc4n4cnnc34)CC2)c1 | nt | nt | i | nt | i | 4
O=C1Cc2ccccc2C(=O)N1Cc1cccc(Cl)c1 | -7 | -5% | i | -5% | i | 4
Nc1cccc2c1C(=O)N(Cc1cccc(Cl)c1)C2=O | 4 | 16µM* | i | ? | i | 1
CCOC(=O)Nc1ccc2c(c1)N(C(=O)CCN1CCOCC1)c1ccccc1S2=O (centres undefined) | -15 | 10µM* | ? | 5.8µM* | ? | -4
COc1ccc(-n2c(SCC(=O)Nc3ccc4c(c3)OCO4)nc3c([nH]c4ccccc43)c2=O)cc1 | nt | nt | i | nt | i | -10
CCOC(=O)N1C/C(=C\c2ccccc2)C(=O)/C(=C/c2ccccc2)C1 | -52* | ? | i | ? | ? | -3
COc1ccc(Cl)cc1NS(=O)(=O)c1cc(-c2cc(C)no2)ccc1C | nt | nt | 3.7µM* | nt | 13µM* | -17
O=c1c2c(-c3ccccc3)csc2nc2c3ccccc3c(NCCN3CCOCC3)nn12 | -14 | 9.2µM* | 21µM* | ? | i | -3
O=C(CCOc1ccccc1)N1CCN(S(=O)(=O)c2ccccc2F)CC1 | -17 | 3% | 21µM* | 3% | i | 3

Bioassay records (PubChem)
